Reference: PubChem BioAssay (NCI)
Compounds without any hit were thinned out: in the full panel of roughly 83,000, 20% have a hit.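 Single-concentration screen, 48 h exposure, 96-well plates. Endpoint: percent growth. Below 10 = active.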 Active and inactive are the calls of the source.

Tested on: UACC-62 melanoma
Assay: NCI-60 one-dose screen, 48 h (100 = growth as untreated, 0 = no growth, -100 = all killed)
Settings: 10 µM unless noted

| SMILES | growth |
| --- | --- |
| Cc1ccc(/C=C(\C#N)n2nnc3cc(Cl)c(Cl)cc32)cc1 | 26.1% (inactive) |
| COc1cc(C2C=C(c3cccc(NC(C)=O)c3)Nc3ncnn32)cc(OC)c1OC (centres undefined) | 22.9% (inactive) |
| CC(=[N-])N1CCC[C@@H](Nc2c3ccccc3nc3ccccc23)C1.[Cl][Pt].[NH-]CCC[NH-] | -63.3% (active) |
| O=C(/C=C/C12c3ccccc3C(c3ccccc31)C1C(=O)NC(=O)C12)c1ccccc1 (centres undefined) | 36.3% (inactive) |
| COc1cc2ccccc2cc1C(=O)NC(=S)Nc1ccc(-c2nc3ccccc3[nH]2)cc1 | 93% (inactive) |

Tested on: LOX IMVI melanoma
Assay: as above
Settings: 10 µM unless noted

| SMILES | growth |
| --- | --- |
| CN(C)CCN1C(=O)c2cccc3c(-c4ccc(-c5nc6c7ccccc7c7ccccc7c6[nH]5)cc4)ccc(c23)C1=O | 58% (inactive) |
| O=C(Nc1ccc(N2CCCCC2)c(Cl)c1)c1ccc(Br)o1 | 2.04% (active) |
| COc1ccc(OC)c(Nc2nc3nonc3nc2Nc2cccc(Br)c2)c1 | 4.56% (active) |
| O=C(NCCN1CCC(O)CC1)c1cc2c(o1)C(=O)c1ccccc1C2=O | -89.3% (active) |
| COc1cc(/C=C/C(=O)c2cccc(-n3cc(-c4ccccc4)[nH]c3=O)c2)cc(OC)c1OC | -85.2% (active) |
| Fc1ccc(Nc2nc(Nc3ccc(-c4nc5ccccc5[nH]4)cc3)c3cn[nH]c3n2)cc1 | -64.6% (active) |
| COc1ccc(-c2nc3sc4c(c3c(=O)[nH]2)CCCC4)c2ccccc12 | 26.9% (inactive) |
| O=[N+]([O-])c1ccccc1C(O)Cc1ccc2ccccc2n1 (centres undefined) | 93% (inactive) |
| N#Cc1c(NC(=O)c2ccccc2I)sc2c1CCCC2 | 36.8% (inactive) |
| NC(=O)c1c(NC(=O)c2ccc(C(F)(F)F)cc2Cl)sc2c1CCC(=O)C2 | -15.5% (active) |
| COc1cc(CNC(=O)/C=C/C=C/c2ccc3c(c2)OCO3)ccc1OCc1cn(-c2ccc(Cl)c(Cl)c2)nn1 | 11.6% (inactive) |
| CSc1ccc(Cl)c(C(=O)Nc2sccc2C(N)=O)c1 | 100% (inactive) |
| COc1cc(-c2cccc([N+](=O)[O-])c2)c(-c2nc(-c3ccccc3)c(-c3ccccc3)n2C2CC2)cc1OC | 60.1% (inactive) |
| O=C(/C=C/C12c3ccccc3C(c3ccccc31)C1C(=O)NC(=O)C12)c1ccc(Cl)cc1 (centres undefined) | -87.9% (active) |
| O=S(=O)(Nc1ccsc1-c1nc(-c2ccccc2)no1)c1cc(Cl)cc(Cl)c1 | 96.5% (inactive) |
| C[C@H]1[C@H]2C3=CC[C@@H]4[C@@]5(C)C/C(=C/c6ccncc6)C(=O)C(C)(C)[C@@H]5CC[C@@]4(C)[C@]3(C)CC[C@@]2(C(=O)N2CCN(C)CC2)CC[C@@H]1C | 84.3% (inactive) |
| C=C1C(=O)O[C@H]2[C@H]1CC/C(C(=O)NCCCCCCCCNC(=O)/C1=C/CC[C@@]3(C)O[C@H]3[C@H]3OC(=O)C(=C)[C@@H]3CC1)=C\CC[C@@]1(C)O[C@@H]21 | 84% (inactive) |
| CC(C)OC(=O)NNC(=O)c1ccncc1 | 101% (inactive) |
| COc1cc2c(=O)n(CCCn3ccnc3)c3c4cc5c(cc4ccc3c2cc1OC)OCO5 | -62.4% (active) |
| COc1cc(/C=C/c2nc(Nc3ccc(S(=O)(=O)Nc4cc(C)on4)cc3)c3ccccc3n2)ccc1O | 59.5% (inactive) |
| C[C@@H]1CC[C@@H]2[C@@H]1[C@H](OC(=O)/C=C/c1ccccc1)[C@]1(CCCOCCOCCOCCOC(=O)CCCC[C@@H]3SC[C@@H]4NC(=O)N[C@@H]43)C[C@@H](OC(=O)CO)[C@@]2(C)O1 | 106% (inactive) |
| O=C(CCCCCCCn1cc(-c2cccnc2)nn1)Nc1ccccc1-c1ccccc1 | 57.3% (inactive) |
| O=C(NCc1cn(Cc2cccc(Oc3ccccc3)c2)nn1)c1cccnc1NCc1ccc(Cl)cc1 | 39.4% (inactive) |
| CCOC(=O)c1c(C)nc2c(c1N)/C(=C/c1ccc(OC)cc1)C(=O)N2Cc1ccc(F)cc1 | -93.1% (active) |
| O=C(O)c1ccc(CO)o1 | 109% (inactive) |
| CN(C)CN1CCN(c2ccc3nc(-c4ccc5nc(-c6ccc(C(F)(F)F)cc6)[nH]c5c4)[nH]c3c2)CC1 | 32.2% (inactive) |
| COc1ccc(-c2nc3ccccn3c2/C=C/C(=O)c2cc(OC)c(OC)c(OC)c2)cc1 | 44.2% (inactive) |
| Cc1nc(Nc2ccc(S(=O)(=O)Nc3cc(C)on3)cc2)c2ccccc2n1 | 102% (inactive) |
| C#C[C@]1(O)CC[C@H]2[C@@H]3CC=C4c5sc(N=C(N)N)nc5CC[C@]4(C)[C@H]3CC[C@@]21C | -64.4% (active) |
